Most compounds without a hit are left out; they make up all but 3% or so of the library.
D3 antag – qHTS of D3 Dopamine Receptor Antagonist: qHTS | D(3) dopamine receptor (Homo sapiens), P35462 | D3R cells, DiscoveRx beta-arrestin luminescence, antagonist mode; stronger effect = lower value | max response, negative = inhibition, % | actives 2.5% (n = 360,000); in the data active = max response below about -50%; inconclusive = no clear call, values can overlap the other calls
Target sequence (P35462 whole entry, looked up): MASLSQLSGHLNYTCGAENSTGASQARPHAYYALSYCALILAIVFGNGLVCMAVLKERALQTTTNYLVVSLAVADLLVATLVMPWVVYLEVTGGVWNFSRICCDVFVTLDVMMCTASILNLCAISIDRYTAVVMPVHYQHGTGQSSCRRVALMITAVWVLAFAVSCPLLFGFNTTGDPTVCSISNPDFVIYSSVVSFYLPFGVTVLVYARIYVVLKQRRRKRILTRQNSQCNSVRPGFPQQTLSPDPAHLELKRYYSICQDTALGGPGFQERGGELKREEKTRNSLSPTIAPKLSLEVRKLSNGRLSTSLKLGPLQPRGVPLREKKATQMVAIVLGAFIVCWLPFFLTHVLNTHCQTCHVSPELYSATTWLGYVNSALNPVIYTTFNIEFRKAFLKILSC
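Cells plated overnight at 1500 cells/well, then exposed to library compounds with dopamine controls for 90 minutes at 37 degrees C. DiscoveRx reagent added for 30–60 minutes at room temperature; luminescence read, quantitative HTS format.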
Nrf2 ARE act – qHTS of Nrf2 Activators | AID 624171, 2012 | actives 0.31% (n = 410,000) | AREc32 ARE-luciferase reporter (MCF7-derived line), luminescence, 24 h | Potency, µM (titrated, usually from 46.1 µM), actives largely listed as activators; note: nearly all actives have a fitted effect of over 65% in size
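Cells of the AREc32 ARE-luciferase line are plated in OPTI-MEM containing 5% FBS and left overnight at 37 deg C. Compounds are pinned in, incubation continues 24 hr, and firefly luciferase signal is then measured.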
DRD3 agonist – qHTS of D3 Dopamine Receptor Agonist: qHTS; max activation, %; actives 0.58% (n = 410,000); D3R DiscoveRx beta-arrestin cells, luminescence, 90 min; AID 652048, 2013; in the data active = max activation above about 30%
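Cells at 1500/well, incubated overnight, then treated with pinned compounds (dopamine as control) for 90 min at 37 degrees C. DiscoveRx reagent added for 30 - 60 minutes at room temperature; luminescence read.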
Glioma ERSR ind – qHTS for Inducers of the Endoplasmic Reticulum Stress Response (ERSR) in Human Glioma: qHTS. U87-MG GRP78 promoter luciferase reporter, 16 h. Potency, µM, usual class: activators. actives 0.02% (n = 420,000). AID 602332, 2012; note: series mostly up to about 76 µM; nearly all actives have a fitted effect of over 35% in size
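Stably transfected U87-MG glioma cells carrying a GRP78-based luciferase sensor; 16 h compound incubation. Luminescence end-point read 10 min after Bright-Glo addition at room temperature.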
Each line names hits and unclear results; the compound was inactive in the other large screens; ! = not active in a repeat. Unless noted, calls come from the whole dose curve; as a rule, active = well fitted curve in the direction sought with a large enough effect; inconclusive = small, poorly fitted or top-dose-only effect, or another doubt; inactive = no such curve, though single readings can be large; an effect the other way counts as inactive or inconclusive.

Brc1ccccc1OCCCCCN1CCOCC1	D3 antag inconclusive
C=C1CCN([C@@H](Cc2ccccc2)C(=O)NCc2ccc(Cl)cc2)S(=O)(=O)c2ccccc21	D3 antag -56
COc1cc(-c2nnc(NC(=O)CCS(=O)(=O)c3ccc(F)cc3)o2)cc(OC)c1OC	D3 antag inconclusive
O=[N+]([O-])c1ccc(/C=C2\C=Cc3ccccc32)cc1	none (no result: D3 antag, Nrf2 ARE act, DRD3 agonist)
COc1ccc(N2CCN(CCCNC(=O)C3(S(=O)(=O)c4ccc(Cl)cc4)CC3)CC2)cc1	none
COCCCNC(=S)NC1CC2CCCC(C1)N2Cc1ccco1 (centres undefined)	D3 antag -150
CCN(CC)/[N+]([O-])=N/OCOC(=O)C(C)c1ccc(CC(C)C)cc1 (centres undefined)	none (no result: D3 antag, Nrf2 ARE act, DRD3 agonist)
Cn1nc(-c2cccnc2)nc2c(=O)n(C)c(=O)nc1-2	none (no result: D3 antag, Nrf2 ARE act, DRD3 agonist)
S=C(NCc1ccccc1)N1CCN(Cc2ccc3c(c2)OCO3)CC1	none
O=C(O)CC(C(=O)OC1CCCCC1)N1CCOCC1 (centres undefined)	D3 antag -91.6
Cc1ccc(C2C3CN(C(C)C)CC=C3C(C#N)=C(N)C2(C#N)C#N)cc1 (centres undefined)	D3 antag -86
N=C1N(c2ccccc2)C(=S)C(=Nc2ccccc2)N1c1ccccc1	D3 antag -61
O=C(/C=C/C=C/c1ccccc1)c1ccco1	D3 antag inconclusive, Nrf2 ARE act 11µM
CN(C)c1cc(F)c(C=O)cc1F	none (no result: D3 antag, Nrf2 ARE act, DRD3 agonist)
CSc1nnc(-c2ccccc2)c(-c2ccccc2)n1	none
Cc1cccc(C(=O)NCc2nc(-c3ccccc3NC(=O)C3CCCO3)oc2C)c1 (centres undefined)	none (no result: D3 antag, Nrf2 ARE act, DRD3 agonist)
O=C(C1CCCCC1)N1CCOc2ccc(CN3CCN(Cc4ccccn4)CC3)cc2C1	none (no result: D3 antag, Nrf2 ARE act, DRD3 agonist)
CN(C)c1ccc(C2CCc3ccccc3N2C(=O)c2ccccc2)cc1 (centres undefined)	none (no result: D3 antag, Nrf2 ARE act, DRD3 agonist)
COc1ccc2nc(NC(=O)c3ccc([N+](=O)[O-])o3)sc2c1	D3 antag inconclusive, Nrf2 ARE act inconclusive, Glioma ERSR ind inconclusive
CCCCCCSc1ccc(-c2nc3ccc(C)cn3c2NCCCC)cc1OC	none (no result: Glioma ERSR ind)
COc1ccc(C2(C(=O)NCC3Cc4cccc(-c5nc(C)cnc5C)c4O3)CCCC2)cc1 (centres undefined)	none (no result: D3 antag, Nrf2 ARE act, DRD3 agonist)
COc1ccc(/C(N)=N/OC(=O)c2ccco2)cc1OC	Nrf2 ARE act inconclusive
CN1CCN(C(=O)CCCN2C(=O)/C(=C/c3cccc(Br)c3)SC2=S)CC1	Nrf2 ARE act 13µM
CCC(C)NC(=O)c1ccc(CN2CCc3ccccc3C2)cc1 (centres undefined)	D3 antag -66
Cc1cc(N2CCN(C)CC2)nc2ccc(NC(=S)NCCCN3CCc4ccccc4C3)cc12	D3 antag -84
COc1cccc(/C=C2/CCC(CN(C)C)C2=O)c1 (centres undefined)	D3 antag -69, Nrf2 ARE act inconclusive
CCCCC(CC)COC(=O)C(C#N)=C(c1ccccc1)c1ccccc1 (centres undefined)	D3 antag -74
COc1cccc(/C=C/c2ccnc3ccccc23)c1OC	none (no result: D3 antag, Nrf2 ARE act, DRD3 agonist)
COCC(C)NC(=O)CCS(=O)(=O)c1nc(-c2ccc(OC)cc2)cc(C(F)(F)F)n1 (centres undefined)	D3 antag -87, Nrf2 ARE act 16µM
CCN(CC)c1ccc(C2C(C(=O)OC)=C(C)NC(C)=C2C(=O)OC)cc1	D3 antag -51
Cc1c(C(=O)Nc2ccc(F)cc2)oc2ccc(S(=O)(=O)N3CCC4(CC3)OCCO4)cc12	DRD3 agonist 65
O=[N+]([O-])c1cccc(S(=O)(=O)Nc2nc3ccccc3nc2Nc2cccc(S(=O)(=O)N3CCCCC3)c2)c1	none
Cc1cc(Cl)ccc1OCC(=O)Nc1cccc(-c2nc3ccccc3o2)c1	none (no result: D3 antag, Nrf2 ARE act, DRD3 agonist)
CCOc1ccc(-c2nc(CSCC(=O)NC3CCN(Cc4ccccc4)CC3)c(C)o2)cc1	D3 antag -117
Cc1cc(C)nc(SCCC(=O)N2CCOCC2)n1	none
CCO[C@H](Cc1ccc(OCCc2ccc(OS(C)(=O)=O)cc2)cc1)C(=O)O	none (no result: D3 antag, Nrf2 ARE act, Glioma ERSR ind)
CNCC(O)c1ccc(OC(=O)C(C)(C)C)c(OC(=O)C(C)(C)C)c1 (centres undefined)	DRD3 agonist 40!
OCCC1CN(Cc2ccc3c(c2)CCO3)CCN1Cc1ccc(F)cc1 (centres undefined)	D3 antag -59
CC(=O)Nc1cc[n+](C(C)C(=O)c2ccccc2)cc1 (centres undefined)	D3 antag inconclusive
O=C(O)c1cc2cc(Cl)ccc2oc1=O	DRD3 agonist 34
CN(C)c1ccc(/C=C2\NC(=O)NC2=O)cc1	none (no result: D3 antag, Nrf2 ARE act, DRD3 agonist)
Cc1cc(NC(=O)CCCS(=O)(=O)c2nc(-c3cccs3)cc(C(F)(F)F)n2)no1	D3 antag -106
Cc1cccc(C)c1NC(=O)CN1CCC(Cc2ccccc2)CC1	D3 antag -69
O=C(Nc1cccnc1)c1cc(-c2cccnc2)nc2ccc(Br)cc12	DRD3 agonist 55
OCCN1CCN(CC(O)COc2ccc(-c3ccccc3)cc2)CC1 (centres undefined)	D3 antag -62
Cc1c(N2C(=O)CS/C2=N\N=C\c2ccccc2O)c(=O)n(-c2ccccc2)n1C	DRD3 agonist 39
Cc1c(C(=O)N2CCC(Cc3ccccc3)CC2)sc2ncnc(NCc3ccccn3)c12	none (no result: D3 antag, Nrf2 ARE act, DRD3 agonist)
CC(C)CC(=O)N1C/C=C\C[C@@H](c2ccc(Cl)cc2)N(Cc2ccc(Cl)cc2)C(=O)[C@@H]1Cc1ccccc1	none (no result: D3 antag, Nrf2 ARE act, DRD3 agonist)
CCCn1c(Sc2nc3c(c(=O)[nH]c(=O)n3C)n2CCC)nc2c1c(=O)[nH]c(=O)n2C	D3 antag -57
O=C(NCc1cccnc1)c1ccc(CN2CCc3ccccc3C2)cc1	D3 antag -75
CC(=O)Nc1cc(O)c2nonc2c1O	none (no result: D3 antag, Nrf2 ARE act, DRD3 agonist)
COc1cc(C(C)=O)ccc1OCC(O)CN1CCN(c2cc(C)cc(C)c2)CC1 (centres undefined)	D3 antag -56
Cc1cccc2cc(CNCCCN3CCCC3=O)c(N3CCN4CCCC4C3)nc12 (centres undefined)	none (no result: D3 antag, Nrf2 ARE act, DRD3 agonist)
C/C=C/c1ccc(OCCCNC(C)CC)c(OC)c1 (centres undefined)	D3 antag inconclusive
Cn1cccc1/C=C1\Cc2ccccc2C1=O	Nrf2 ARE act 11µM
O=C(CN1CCN(C/C=C/c2ccccc2)CC1)NC(=O)NC1CCCCC1	D3 antag -65.4
COC(=O)c1ccccc1S(=O)(=O)N(CCCN1CCOCC1)Cc1cccs1	D3 antag inconclusive
CC(=O)OC1CCC2(C)C(CCC3C4CC=C(C(C)=O)C4(C)OC(=O)CC32)C1 (centres undefined)	D3 antag -94, Nrf2 ARE act inconclusive
COc1ccc(NS(=O)(=O)c2cccc(C(=O)NC3CCN(Cc4ccccc4)CC3)c2)cc1	D3 antag -53
COCCCN1CN=C(NS(=O)(=O)c2ccc(NC(C)=O)cc2)NC1	none (no result: D3 antag)
CC(C)(C)n1ncc2c(=O)n(Cc3ccc(Cl)c(C(F)(F)F)c3)cnc21	none (no result: D3 antag, Nrf2 ARE act, DRD3 agonist)
c1ccc(CSc2nccc(-c3ccco3)n2)cc1	Nrf2 ARE act 10µM
O=C(Cn1ccccc1=S)c1ccc(Cl)c(Cl)c1	none
COc1ccc(-c2ccnc(-n3ncc(C(=O)NC(C)(C)CO)c3C3CC3)n2)cc1F	none (no result: D3 antag, Nrf2 ARE act, DRD3 agonist)
Cc1cccc(C)c1OCC(=O)NCc1nnc(SCC(=O)NC2CCCCC2)n1C	D3 antag -72.0

Source: PubChem BioAssay
